PubChem BioAssay (EPA / NIEHS)
Activity calls are given as the source filed them. Rule for the calls: active = hit-call score of the fitted dose curve at least 0.9, where 1 is the maximum; inactive = score below 0.9.

Assay: ATG_GRE_CIS: Attagene CIS-FACTORIAL HepG2 Assay for human Glucocorticoid Response Elements (GRE) (AID 2282947)
Conditions: HepG2 GRE cis-reporter, Attagene multiplex mRNA; actives raise or lower the signal
Description: ATG_CIS is a cell-based, multiplexed-readout assay that uses HepG2, a human liver cell line, with measurements taken at 24 hours after chemical dosing in a 24-well plate.ATG_GRE_CIS is one of 52 assay component(s) measured or calculated from the ATG_CIS assay. It is designed to make measurements of mRNA induction, a form of inducible reporter, as detected with fluorescence intensity signals by Reverse transcription polymerase chain reaction (RT-PCR) and Capillary electrophoresis technology.Data from the assay component ATG_GRE_CIS was analyzed into 1 assay endpoint. This assay endpoint, ATG_GRE_CIS, was analyzed with bidirectional fitting relative to DMSO as the negative control and baseline of activity. Using a type of inducible reporter, measures of mRNA for gain or loss-of-signal activity can be used to understand the reporter gene at the transcription factor-level as they relate to the gene NR3C1. Furthermore, this assay endpoint can be referred to as a primary readout, because this assay has produced multiple assay endpoints where this one serves a reporter gene function. To generalize the intended target to other relatable targets, this assay endpoint is annotated to the nuclear receptor intended target family, where the subfamily is steroidal.
Human liver HepG2 cells are transiently transfected with multiple reporter transcription units (MRTUs) in 6-well plates using FuGene 6 reagent (Roche; 3 ml FuGene/1 mg DNA). The MRTU constructs are regulated by a cis-regulating element (promoter). […] A major difference between the CIS and TRANS system is that in CIS activities of endogenous TFs are measured, whereas the TRANS assay evaluates changes in activities of exogenous, chimeric NR-Gal4 proteins. […] At the end of 24 hour incubation, total RNA was isolated using TriZol reagent (Invitrogen). The isolated RNA is then reverse-transcribed using oligo(dT) primer and Mo-MLV reverse transcriptase (Invitrogen) with DNAse I (Ambion) treatment for 30 min. The one-tenth of the produced cDNA was amplified by PCR using Taq DNA polymerase (Invitrogen) and two reporter sequence-specific primers. The PCR products were fluorescently labeled by primer extension with 6-arboxyfluorescein (6-FAM) 5'-labeled reporter sequence-specific primer (2 min at 95 C, 20 s at 68 C and 10 min at 72 C) and these products were digested with 5U of HpaI (New England Biolabs) for 2h at 37 C. The fragments were purified using Qiaquick PCR columns (Qiagen), analyzed on an ABI 3130xL genetic analyzer (Applied Biosystems) with peak positions identified by using a set of X-rhodamine (ROX)-labeled MapMarker1000 molecular weight standards (BioVentures). The raw capillary electrophoresis data was processed using Attagraph software (Attagene).

| Compound | outcome | AC50 |
| --- | --- | --- |
| CC=C(C)C(C)=O | inactive |  |
| O=C1c2ccccc2C(=O)c2cc(S(=O)(=O)O)ccc21 | inactive |  |
| CC(C)[N+](C)(CCOC(=O)C1c2ccccc2Oc2ccccc21)C(C)C | inactive |  |
| CC(C=O)c1ccccc1 (stereo not given) | inactive |  |
| CC(=O)CCC=C(C)C | inactive |  |
| Nc1ncnc2nc[nH]c12 | inactive |  |
| CCCCCCCCCCCCc1ccc(O)cc1 | inactive |  |
| CCCCCC1=CCCC1=O | inactive |  |
| COc1ccc(-c2coc3cc(O)cc(O)c3c2=O)cc1 | inactive |  |
| CC=C(C)C=CC=C(C)C | inactive |  |
| O=C(O[C@@H]1Cc2c(O)cc(O)cc2O[C@@H]1c1cc(O)c(O)c(O)c1)c1cc(O)c(O)c(O)c1 | inactive |  |
| O=C(O)c1cc(O)c2ccccc2c1O |  | 21.8 µM (active) |
| CC(C)OC(=O)c1ccccc1 | inactive |  |
| COC(C=C(C)CCC=C(C)C)OC | inactive |  |
| CCC(C)N (stereo not given) | inactive |  |
| C=CCCCCCCCCOC(C)=O | inactive |  |
| CN(C)Cc1cc(CN(C)C)c(O)c(CN(C)C)c1 | inactive |  |
| CCCCCCCO | inactive |  |
| NC(=O)Nc1ccccc1 | inactive |  |
| O=C(C=Cc1ccccc1)OCCc1ccccc1 | inactive |  |

| Compound | outcome | AC50 |
| --- | --- | --- |
| CCCCC(CC)COC(=O)/C=C/c1ccc(OC)cc1 (stereo not given) | inactive |  |
| CCCCOC(=O)CCC(C)=O | inactive |  |
| Oc1c(Cl)cc(Cl)c(Cl)c1Cl | inactive |  |
| CC1=CP(=O)(c2ccccc2)CC1 (stereo not given) | inactive |  |
| CC(C)c1cccc(C(C)C)c1N | inactive |  |
| O=C(OCc1ccccc1)c1ccc(O)cc1 | inactive |  |
| CC(Cl)COP(=O)(OCC(C)Cl)OCC(C)Cl (stereo not given) | inactive |  |
| CCCCNC(=S)NCCCC | inactive |  |
| CC(C)(C)N | inactive |  |
| C[Si](C)(C)N[Si](C)(C)C | inactive |  |
| CC(=O)OC1CCCCC1 | inactive |  |
| C=CCNCC=C | inactive |  |
| CC(=O)c1ccc(S(=O)(=O)NC(=O)NC2CCCCC2)cc1 | inactive |  |
| COc1nccnc1CC(C)C | inactive |  |
| CC(CCC(=O)O)(c1ccc(O)cc1)c1ccc(O)cc1 | inactive |  |
| CCCCCCCOC(=O)c1ccc(O)cc1 | inactive |  |
| CC1=C(O)C(=O)C(C)O1 (stereo not given) | inactive |  |
| CCOC(=O)OC(=O)OCC | inactive |  |
| CC=CC(=O)OCC(C)C | inactive |  |
| C=CC(=O)OCC(C)OCC(C)OCC(C)OC(=O)C=C (stereo not given) | inactive |  |
